Growth inhibition data for 14 compounds are collected here from PubChem BioAssay (NCI).

This assay can be described thus: NCI Yeast Anticancer Drug Screen. Data for the rad50 strain (AID 155).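 Also: 0% = growth of vehicle-only cultures of the same strain.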 The following applies: S. cerevisiae rad50 strain growth inhibition, active compounds read high. As to the method: Growth inhibition of yeast strains with defined genetic alterations is measured as a screen for potential anti-cancer activity. Selected strains with alterations in DNA damage repair or cell cycle control were exposed to compounds and growth inhibition was measured relative to vehicle treated controls. The strain used in this assay is rad50

Setting [1] is: at 5.0 µM (retest, dose inferred, filed as 0.5).
Where [2] appears, read: at 50.0 µM (retest, dose inferred, filed as 5.0).

Compounds without any hit were thinned out: in the full panel of roughly 79,000, 15% have a hit. Values without a mark were called inactive. Activity calls are given as the source filed them. Rule as the data show it: active = growth inhibition above about 70%; inactive = the rest.

As to `CCOC(=O)c1c(-c2ccccc2)csc1NC(=O)CBr`, the growth inhibition was 22% under setting [1], 98% (active) under setting [2] and 99.1% (active) (at 50.0 µM).

With `CCCCOc1c(OCCCC)c(=O)c1=O`, the growth inhibition by setting is: under setting [1], 78% (active); under setting [2], 54%; (at 50.0 µM) -13.6%.

`CC#Cc1cc2c(cc1O)CC[C@@H]1[C@@H]2CC[C@]2(C)[C@@H](O)CC[C@@H]12`: the growth inhibition is 39% under setting [1], 99% (active) under setting [2] and 84.7% (active) (at 50.0 µM).

Turning to `COC(=O)c1[nH]cnc1/N=N/N(C)C`, the growth inhibition was 98% (active) under setting [1], 98% (active) under setting [2] and 98.8% (active) (at 50.0 µM).

`NC(=S)N/N=C\c1nccc2c(C(F)(F)C(F)(F)C(F)(F)F)cccc12`: the growth inhibition is, setting by setting: under setting [1], 26%; under setting [2], 61%; (at 50.0 µM) 57.9%.

Turning to `Cc1ccc(N)c(Cc2c(O)ccc3ccccc23)c1`, the growth inhibition under setting [1] was 2%, the growth inhibition under setting [2] was 79% (active) and the growth inhibition (at 50.0 µM) was 98.2% (active).

For `CCCCCCCCCCCCCCCCCCn1[se]c2ccccc2c1=O`, the growth inhibition is, setting by setting: under setting [1], 7%; under setting [2], 7%; (at 50.0 µM) 69.3%.

On to `S=C(N/N=C/c1ccccn1)Nc1ccccn1`, for which the growth inhibition was -1% under setting [1], 99% (active) under setting [2] and 90.8% (active) (at 50.0 µM).

For `Cc1c2c(c(O)c3c(O)cccc13)C(=O)C1(O)C(=O)C(C(N)=O)C(O)C(N(C)C)C1C2` (configuration not stated), the growth inhibition by setting is: under setting [1], 27%; under setting [2], 99% (active); (at 50.0 µM) 65.7%.

Consider `C[C@]12CC[C@H](O)C[C@@H]1CC[C@@H]1[C@@H]2C(=O)C[C@]2(C)C3=CC(=O)O[C@H]3C[C@@H]12`, for which the growth inhibition by setting is: under setting [1], 40%; under setting [2], 97% (active); (at 50.0 µM) 98.2% (active).

As to `O=C(O)/C(=C\c1ccc(F)cc1)c1ccccc1`, the growth inhibition reads like this: under setting [1], -3%; under setting [2], -12%; (at 50.0 µM) 48%.

Consider `Cc1ccc(O)c(Cc2ccccc2Cl)c1`, for which the growth inhibition reads like this: under setting [1], -2%; under setting [2], 99% (active); (at 50.0 µM) 99.3% (active).

Take `CN(C)c1ccc(/C=C\c2c3ccccc3cc[n+]2[O-])cc1`: the growth inhibition under setting [1] is -4%, the growth inhibition under setting [2] is -1% and the growth inhibition (at 50.0 µM) was 70%.

As for `CCOC(=O)C(CO)c1nc2c([nH]c1=O)c(=O)n(C)c(=O)n2C` (configuration not stated), the growth inhibition by setting is: under setting [1], 5%; under setting [2], 18%; (at 50.0 µM) 29.9%.
